Screens deposited in PubChem by National Center for Advancing Translational Sciences (NCATS).
AmpC inh detg – inhibitors of E. coli AmpC beta-lactamase with detergent; P00811; AmpC hydrolysis of nitrocefin, absorbance 480 nm, 0.01% Triton; Potency, µM (highest dose often 114 µM), without a hit: at the highest dose activity change, negative = inhibition, actives largely listed as inhibitors; 370,000 compounds, 0.041% hits; AID 485294;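 note: 0% = no-compound wells and -100% = no-enzyme wells; nearly all actives have a fitted effect of over 25% in size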
Target sequence (P00811 whole entry, looked up): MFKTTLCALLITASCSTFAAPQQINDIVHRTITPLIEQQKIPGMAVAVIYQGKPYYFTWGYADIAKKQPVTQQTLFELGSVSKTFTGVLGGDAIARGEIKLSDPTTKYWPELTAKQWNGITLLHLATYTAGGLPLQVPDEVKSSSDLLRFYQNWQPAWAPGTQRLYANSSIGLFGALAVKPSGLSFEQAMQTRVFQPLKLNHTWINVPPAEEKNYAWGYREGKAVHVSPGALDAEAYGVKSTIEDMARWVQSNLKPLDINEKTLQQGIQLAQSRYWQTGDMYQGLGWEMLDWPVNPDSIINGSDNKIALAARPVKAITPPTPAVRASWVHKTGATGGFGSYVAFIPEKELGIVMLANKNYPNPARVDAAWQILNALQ
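20 mM phosphate pH 7.0 + 0.01% (detergent screen) or 0.0001% Triton X-100; 5.3 nM AmpC reagent; cpd preinc 15 min RT; nitrocefin (800 uM stock) to start; A480 q20 s × 4 min; Activity was normalised to no-enzyme and no-compound control wells.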
Giardia FBPA inh – blocks Giardia fructose-bisphosphate aldolase activity. 290,000 compounds, 0.71% hits. purified Giardia FBPA. Potency, µM (highest dose often 59.6 µM), for inactives: at the top dose activity, negative = inhibition, usual class: inhibitors. A8B2U2; note: nearly all actives have a fitted effect of over 55% in size
Target sequence (A8B2U2 whole entry, looked up): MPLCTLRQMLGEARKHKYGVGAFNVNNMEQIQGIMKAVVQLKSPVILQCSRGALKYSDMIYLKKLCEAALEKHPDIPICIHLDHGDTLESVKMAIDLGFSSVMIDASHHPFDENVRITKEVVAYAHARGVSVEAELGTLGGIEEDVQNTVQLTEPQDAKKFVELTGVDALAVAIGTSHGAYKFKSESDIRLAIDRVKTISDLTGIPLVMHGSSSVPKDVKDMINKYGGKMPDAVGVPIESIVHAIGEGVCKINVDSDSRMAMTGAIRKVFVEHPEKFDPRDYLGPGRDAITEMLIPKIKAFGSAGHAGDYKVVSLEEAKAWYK
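40 nM FBPA preincubated 10 min at RT with compound (up to 57.5 uM final), then substrate plus GAPDH/TPI/NAD/arsenate coupling and diaphorase/resazurin added. Fluorescence read after 20 min at RT, 525/598 nm.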
AmpC inh no detg – blocks E. coli AmpC beta-lactamase in detergent-free assay. P00811. AmpC nitrocefin hydrolysis, absorbance 480 nm, 0.0001% Triton. Potency, µM (top dose mostly 57.1 µM), inactives show at the top dose activity change, negative = inhibition, hits mostly inhibitors. 330,000 compounds, 0.52% hits. AID 485341;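 note: plate controls were no compound for no effect and no enzyme for full effect; nearly all actives have a fitted effect of over 20% in size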
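20 mM phosphate pH 7.0 + 0.01% (detergent screen) or 0.0001% Triton X-100; 5.3 nM AmpC reagent; cpd preinc 15 min RT; nitrocefin (800 uM stock) to start; A480 q20 s × 4 min; Activity was normalised to no-enzyme and no-compound control wells.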
LmPK inh – blocks Leishmania mexicana pyruvate kinase activity; 290,000 compounds, 0.37% hits; Potency, µM (series often up to 57.5 µM), for the others: at the top dose activity change, negative = inhibition, usual class: inhibitors; Q27686; purified LmPK, Kinase-Glo ATP luminescence, 1 h
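Kinase-Glo luminescence read after 1 h RT reaction of 0.1 nM LmPK with 0.5 mM PEP and 0.1 mM ADP. Activity scaled between uninhibited and enzyme-free controls.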
AMA1-RON2 inh – inhibitors of Plasmodium falciparum AMA1-RON2 interaction; AlphaScreen AMA1-biotinylated RON2 peptide binding; Potency, µM (titrated, usually from 58.2 µM), for the others: top-dose activity change, negative = inhibition, most hits filed as inhibitors; 360,000 compounds, 0.2% hits; AID 720542;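 note: 0% = vehicle wells and -100% = peptide control; nearly all actives have a fitted effect of over 45% in size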
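AMA1 (3D7) with his tag at 25 nM final met compounds first, then biotinylated RON2 peptide at 25 nM; detection used donor plus acceptor beads, 10 µg/mL apiece, read by AlphaScreen after 30 min at room temperature.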
* marks the source's active call; other numbers are inactive results; ? = inconclusive; . = not tested or not shown; [ ] = remark or other dose. Compounds with a hit are over-represented: about 1.3% of the library has one in this group of screens. Calls come from the whole dose curve; as a rule, active = well fitted curve in the direction sought with a large enough effect; inconclusive = small, poorly fitted or top-dose-only effect, or another doubt; inactive = no such curve, though single readings can be large; an effect the other way counts as inactive or inconclusive. Unless noted, % is set by controls: 0 for no effect and ±100 for the full control effect; potency is the fitted concentration of half-maximal effect.

SMILES	AmpC inh detg	Giardia FBPA inh	AmpC inh no detg	LmPK inh	AMA1-RON2 inh
O=C(Cn1cc(SCc2ccc(F)cc2)c2ccccc21)N1CCCCCC1	21%	.	.	.	.
Nc1ccc(O)c(C(=O)O)c1	.	3.5µM*	.	.	.
O=C(CSc1ncnc2nc[nH]c12)c1ccccc1	0%	-3%	-22%	-22%	7%
CC1CCCCN1C(=O)COC(=O)c1cccc(NS(=O)(=O)c2ccccc2)c1 (configuration not stated)	-4%	.	11%	.	-3%
CCn1c(C)c(C2=CCN(S(=O)(=O)c3ccccc3)CC2)c2ccccc21	0%	0%	18µM*	-1%	-30%
C=CS(=O)(=O)c1sc(Cl)c(N2CCOCC2)c1[N+](=O)[O-]	?	-3%	28µM*	-2%	-22%
COCCn1c(=O)c(-c2ccc(F)cc2)nc2cnc(OC)nc21	.	1%	.	.	.
O=C(c1ccco1)N1CCN=C1SCc1ccc(F)cc1	?	1%	8.9µM*	-2%	25%
COCCN(CCOC)c1ncnc2c1c(-c1ccccc1)cn2-c1ccc(C)c(Cl)c1	-5%	.	.	.	.
COC(=O)c1c(-c2cccc(OC)c2)csc1N	-12%	-21%	-27%	-2%	-17%
O=C1NC(=O)N(Cc2ccccc2)C(=O)/C1=C\c1ccco1	-15%	1%	-26%[11.4 µM]	-3%	?
NC(=S)N=Nc1c(O)[nH]c2ccccc12	?	-10%	-12%	-1%	68%
COc1cc2c(C#N)c(N3CCc4ccccc4C3)nc(N)c2c(N)n1	?	1.8µM*	-23%	1%	?
Cc1ccc(C)c(N2CCN(C(=O)c3c4c(nc5ccccc35)C(=O)N(C3CCCCC3)C4)CC2)c1	6%	.	.	.	.
CSc1ccc(/C=N/NC(=O)c2ccc(-n3cnnn3)cc2)cc1	1%	.	-15%	.	-5%
COc1ccc(OC)c(CN2CCC(C(=O)N(C)CCc3ccc(OC)c(OC)c3)CC2)c1	-6%	?	18%	-9%	-17%
Oc1cccc(/C=N/Nc2ccc(Cl)nn2)c1	-8%	-10%	-33%	-5%	10%
CCCN(C)C1CN(Cc2cn(CCCC(=O)OC)nn2)S(=O)(=O)C1 (configuration not stated)	.	.	.	.	8%
CCCCCSc1nncc(=O)[nH]1	-4%	5%	-7%	3%	15%
Cc1ccc(S(=O)(=O)N2CC=C(c3c(C)n(C)c4ccccc34)CC2)cc1	-5%	-4%	-17%	3%	-12%
Nc1ccc(N(CCO)CCO)cc1	6%	5µM*	-13%	-18%	-23%
CC1C/C(=C/c2ccco2)C(=O)/C(=C/c2ccco2)C1 (configuration not stated)	-15%	?	-22%	9%	.
O=C(N/N=C\c1ccc(Sc2ccccn2)o1)c1cccc(F)c1	-11%	-8%	-49%	1%	16%
Cc1ccc(C)c(N2CCN(C(=O)Cn3nc(Cc4cccnc4)c4ccccc4c3=O)CC2)c1	-8%	.	.	.	.
CCOc1ccc(-n2c(SC(C)C(=O)OC)nc3c([nH]c4ccccc43)c2=O)cc1 (configuration not stated)	0%	.	.	.	.
SMILES	AmpC inh detg	Giardia FBPA inh	AmpC inh no detg	LmPK inh	AMA1-RON2 inh
Cc1[nH]c2ccccc2c1C(C#N)(C#N)C1C(=O)c2ccccc2C1=O	-6%	10µM*	14µM*	-28%	-28%
CCc1ccc(S(=O)(=O)NC(=S)Nc2ccccc2)cc1	4%	-6%	-21%	3%	-1%
Fc1ccc(C2=NNC(=NCc3ccccc3)SC2)cc1F	0%	1%	18µM*	-15%	22%
COc1cccc(Nc2cc(C)c3ccccc3n2)c1	-5%	1%	-51%	0%	-8%
Nc1c(O)ccc2c1C(=O)c1ccccc1C2=O	-7%	?	-24%	14µM*	?
CCOC(=O)c1c(C)nc2cc(C)ccn12	-9%	-1%	-11%	-3%	8%
COc1ncc2nc(-c3ccc(F)cc3)c(=O)n(C)c2n1	.	3%	.	.	.
CN(Cc1nc(C(c2ccccc2)c2ccccc2)no1)CC1COCCO1 (configuration not stated)	-4%	-19%	-13%	14µM*	-14%
CCCCN(C)CCNC(=O)Cn1ncc2c3ccccc3n(CCC)c2c1=O	-2%	.	.	.	.
COc1ccc(S(=O)(=O)N2CCCC2CNC(=O)C(=O)NCc2ccccc2)cc1 (configuration not stated)	?	.	32µM*	.	9%
CCCc1nc2c(=O)n(C)c(=O)nc-2n(C)n1	5%	5µM*	3%	-1%	4%
Cc1cccc(-n2c(-c3ccc(Br)o3)n[nH]c2=S)c1	.	.	.	.	57%
COc1cc(C)c(NC(c2ccccc2)c2ccccc2)cc1OC	-6%	-5%	-6%	0%	35µM*
Cc1nc(NC(=O)C2CC2)sc1C(=O)N(C)C	-1%	-2%	-15%	5%	-6%
O=C(Cc1ccc(S(=O)(=O)N2CCOCC2)s1)Nc1nc2c(s1)CCCC2	-3%	16µM*	-33%	-1%	-1%
CC(C)CCNC(=O)Cn1cc2c(n1)CCCCC2	?	1%	45µM*	-4%	-6%
NS(=O)(=O)c1cccc(NC(=O)CSc2nnc(NC3CC3)s2)c1	.	.	.	.	-2%
COc1ccc(S(=O)(=O)N2CCC3CC2c2c(-c4ccc(C(F)(F)F)cc4)cccc23)cc1 (configuration not stated)	.	.	.	.	0%
CCN1C(=O)/C(=C/C=C2\C=CN(CC)c3ccccc32)SC1=S	?	?	0%	18µM*	?
CCOC(=O)C1=CCC(c2ccccc2)N(S(=O)(=O)c2ccccc2C)C1 (configuration not stated)	.	.	.	.	3%
Cc1ccccc1CS(=O)(=O)c1nnc([C@H](Cc2ccccc2)NC(=O)OC(C)(C)C)o1	28µM*	-10%	13µM*	-1%	17%
COCc1nnc(NC(=O)c2ccc(S(=O)(=O)N(C)c3ccccc3)cc2)o1	?	9%	40µM*	6%	50%
Cc1ccc2nc(C3CCCCC3)c(Cc3ccsc3)n2c1	.	.	.	.	-1%
COc1ccc2nc(/C(C#N)=C\c3ccc(Oc4ccc([N+](=O)[O-])cn4)cc3)[nH]c2c1	-4%	2%	?	-4%	41%
CC(C)Cn1c(-c2csc3c2CCCC3)n[nH]c1=S	5%	-1%	-14%	10µM*	24%
O=c1c2ccccc2nc(COc2ccccc2)n1/N=C/c1ccc(O)c(O)c1	9%	-30%	3.5µM*	-1%	35%
O=C(O)c1ccc2c(c1)C(=O)N(c1ccc([N+](=O)[O-])cn1)C2=O	?	-3%	0%	0%	-1%
Cn1c2cc(B(O)O)sc2c2cnn(Cc3ccc(F)cc3F)c(=O)c21	3.5µM*	.	3.5µM*	.	.
